D1 antag: Antagonist of Human D 1 Dopamine Receptor: qHTS. D(1A) dopamine receptor (Homo sapiens), P21728. HEK293 TREx D1 cells, calcium flux, dopamine EC80; active compounds read low. activity change, negative = inhibition, % at 10 µM. 360,000 compounds, 3.2% hits. AID 504652, 2011; in the data active = activity change below about -30%
Target sequence (P21728 whole entry, looked up): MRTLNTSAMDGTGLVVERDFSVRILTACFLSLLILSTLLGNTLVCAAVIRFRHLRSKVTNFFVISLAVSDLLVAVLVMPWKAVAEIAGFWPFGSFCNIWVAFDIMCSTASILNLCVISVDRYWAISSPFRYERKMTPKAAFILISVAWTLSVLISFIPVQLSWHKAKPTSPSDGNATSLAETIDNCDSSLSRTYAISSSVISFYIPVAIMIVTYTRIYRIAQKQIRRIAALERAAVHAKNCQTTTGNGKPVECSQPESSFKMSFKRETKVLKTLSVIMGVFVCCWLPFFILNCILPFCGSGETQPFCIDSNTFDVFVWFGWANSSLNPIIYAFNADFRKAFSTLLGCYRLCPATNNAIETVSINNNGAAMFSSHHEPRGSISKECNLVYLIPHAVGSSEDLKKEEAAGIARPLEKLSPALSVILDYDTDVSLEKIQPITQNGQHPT
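Tetracycline-induced HEK293 Trex D1 cells, force-coupled to calcium, dye-loaded; compounds added and read 180 s, then EC80 dopamine added and calcium flux tracked kinetically another 180 s.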
D1 agonist: Allosteric Agonists of the Human D1 Dopamine Receptor: qHTS | D(1A) dopamine receptor (Homo sapiens), P21728 | HEK293 T-REx D1 cells, calcium flux, agonist mode | activation, % at 2 µM | 360,000 compounds, 1% hits | AID 504660, 2011
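Agonism was scored from calcium flux recorded over 180 s (1 read/s) after pintool compound addition, following a 10-cycle baseline. Cells were inducible force-coupled HEK293 TREx D1, plated overnight at 30 C and loaded with no-wash calcium dye.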
TRHR PAM: qHTS for Small Molecule Agonists and Allosteric Enhancers of Human TRH Receptor: Primary Screen for Enhancers; Thyrotropin-releasing hormone receptor (Homo sapiens), P34981; TRHR cells, fluo-8 calcium fluorescence, EC20 TRH enhancement; enhancement, % at 2 µM; 360,000 compounds, 0.66% hits; AID 493056, 2011; in the data active = enhancement above about 30%
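TRHR-expressing cells loaded with fluo-8 calcium dye were read kinetically (ex 480/em 530) during compound addition, then stimulated with an EC20 of TRH (10 nM final). Enhancement of the Gq-mediated intracellular calcium response was scored.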
TRHR agonist: qHTS for Small Molecule Agonists and Allosteric Enhancers of Human TRH Receptor: Primary Screen for Agonists; 360,000 compounds, 0.18% hits; Thyrotropin-releasing hormone receptor (Homo sapiens), P34981; activation, % at 2 µM; TRHR cells, calcium flux fluo-8, FDSS agonist mode; AID 493084, 2011
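In this calcium-flux screen, cells bearing human TRHR are dye-loaded with fluo-8, baselined for 10 cycles, then exposed to library compounds; positive kinetic calcium responses during the agonist phase mark hits, with TRH as control.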
D1 potentiator: Potentiators of Human D1 Dopamine Receptor: qHTS. D(1A) dopamine receptor (Homo sapiens), P21728. HEK293 TREx D1 cells, calcium flux, dopamine EC20 potentiation. potentiation, % at 10 µM. 360,000 compounds, 0.036% hits. AID 504651, 2011; in the data active = potentiation above about 30%
Large screens that a line does not name were inactive; ! = not active in a repeat. Rows were chosen to be rich in hits. Some 4.7% of all compounds tested hit in one or more screens of this group. Rule as the data show it, unless noted: active = activation above about 30%; inactive = the rest.

O=C(COc1ccc(/C=N/NC(=O)c2ccncc2)cc1)Nc1cccc([N+](=O)[O-])c1	D1 antag -32
Cn1c(SCC(=O)NCC2CCCO2)ncc(C(=O)Nc2ccc(Cl)cc2)c1=O (stereo not given)	none
CCC(C)(C)c1ccc(OCC(=O)Nc2ccncc2)cc1	D1 agonist 45
Cc1cc(C)c(NC(=O)NC(=O)C(Cl)(Cl)Cl)c(C)c1	none
CCC(C)n1c(=O)c2sccc2n2c(CCCC(=O)N3CCN(c4ccccc4)CC3)nnc12 (stereo not given)	none
O=C(COC(=O)COc1ccccc1)Nc1cccc([N+](=O)[O-])c1	D1 antag -34
Cc1cc(C(=O)N2CCCC(N3CCN(c4cccc(C(F)(F)F)c4)CC3)C2)n[nH]1 (stereo not given)	D1 antag -49.7
CC12CCC(=O)N1C(C(=O)N1CCN(c3cccc(Cl)c3)CC1)CS2 (stereo not given)	D1 antag -61 (no result: D1 potentiator)
O=C1CCc2cc(S(=O)(=O)Nc3ccccc3F)ccc2N1	D1 antag -41.8
Cc1cc2c(s1)c1cnn(Cc3ccccc3Cl)c(=O)c1n2C	none
Cc1ccccc1CC(=O)OCC(=O)Nc1ccc(C)c(S(=O)(=O)N2CCCCC2)c1	D1 antag -35, D1 agonist 79 (no result: D1 potentiator)
N#Cc1c(C(F)(F)F)cc(-c2cccs2)nc1SCC(=O)Nc1ccc(Cl)cc1	D1 agonist 81
CCOc1ccc(S(=O)(=O)N2CCCC2)cc1	none (no result: D1 antag)
COc1ccc(/C=N/Nc2ccc([N+](=O)[O-])cc2)cc1O	D1 agonist 31
Cc1nc2ccc([N+](=O)[O-])cc2c(=O)n1Cc1ccc(F)cc1	D1 antag -32
CC(C)(C)NC(=O)C(c1ccncc1)N(Cc1cccs1)C(=O)Cn1nnc(-c2ccc(F)cc2)n1 (stereo not given)	D1 antag -33
Cc1ccc(S(=O)(=O)Nc2cc3c(C(=O)OCc4ccccc4)c(C)oc3c3ccccc23)c(C)c1	none
Cc1ccc2nc(N(CCCN(C)C)C(=O)CCc3ccccc3)sc2c1	none
O=c1c2cc3c(cc2[nH]c(=S)n1CCN1CCOCC1)OCO3	D1 antag -50
CCc1ccc(NC(=O)c2ccc(F)c(S(=O)(=O)N3CCC(C)CC3)c2)cc1	none
COc1cc(C(=O)Nc2ccc(C(C)=O)cc2)c(Br)c(OC)c1OC	none
COc1cccc(C2=NOC(C(=O)Nc3ccc4c(c3)OCO4)C2)c1 (stereo not given)	none
CC(C)(C)n1c(O)c2ccc(C(=O)N=NC(=O)c3ccccc3)cc2c1O	D1 antag -31
COc1ccc(-n2cc(CNCCc3nc(C)cc(C)n3)c(-c3ccccc3Cl)n2)cc1	D1 agonist 40.2
C#CCOCCOCCOCCNc1nc(N2CCN(C(=O)CCCCCCCCCCNC(=O)[C@H](CCCCN)n3cc(C)nn3)CC2)nc(N2CCN(C(=O)CCCCCCCCCCNC(=O)[C@@H]([C@H](C)O)n3cc(C)nn3)CC2)n1	D1 agonist 34
Cc1cc(/C=C2/C(=N)N3C(=NC2=O)SN=C3S(C)(=O)=O)c(C)n1-c1ccccc1F	none
CCOC(=O)C1CCN(CCC(=O)Nc2ccc(Br)c(C)c2)CC1	D1 agonist 136.3!
CC(=O)c1cccc(Nc2cc(C)nc3ccc(C)cc23)c1	D1 antag -40
COc1ccc(/C=N/NC(=O)c2cccc(NC(C)=O)c2)c(OC)c1	none
Cc1ccccc1OCC(O)CN1CCN(CC(O)COc2ccccc2C)CC1 (stereo not given)	D1 agonist 54
Cc1cccn2c(=O)c3cc(C(=O)Nc4ccc(Cl)c(Cl)c4)sc3nc12	none
CCOC(=O)[C@H]1[C@H]2COc3ccc(Br)cc3[C@@H]2N2C(=O)CN(Cc3ccc(OC)cc3)C(=O)[C@@]12C	D1 antag -30.1
O=Cc1ccccc1-n1cccn1	D1 antag -33
COc1ccc(/C=C2\CCc3c2nc2ccccc2c3C(=O)O)cc1OC	none
c1ccc(COc2ccc(OCCCN3CCCC3)cc2)cc1	none
Cc1ccsc1/C=N/NC(=O)c1nnn(-c2nonc2N)c1-c1ccc2c(c1)OCO2	none
